Data on 38 molecules can be found in PubChem BioAssay AID651650 (Sanford-Burnham Center for Chemical Genomics, 2012).

Neuropilin-1 (Homo sapiens), sequence (O14786 whole entry, looked up): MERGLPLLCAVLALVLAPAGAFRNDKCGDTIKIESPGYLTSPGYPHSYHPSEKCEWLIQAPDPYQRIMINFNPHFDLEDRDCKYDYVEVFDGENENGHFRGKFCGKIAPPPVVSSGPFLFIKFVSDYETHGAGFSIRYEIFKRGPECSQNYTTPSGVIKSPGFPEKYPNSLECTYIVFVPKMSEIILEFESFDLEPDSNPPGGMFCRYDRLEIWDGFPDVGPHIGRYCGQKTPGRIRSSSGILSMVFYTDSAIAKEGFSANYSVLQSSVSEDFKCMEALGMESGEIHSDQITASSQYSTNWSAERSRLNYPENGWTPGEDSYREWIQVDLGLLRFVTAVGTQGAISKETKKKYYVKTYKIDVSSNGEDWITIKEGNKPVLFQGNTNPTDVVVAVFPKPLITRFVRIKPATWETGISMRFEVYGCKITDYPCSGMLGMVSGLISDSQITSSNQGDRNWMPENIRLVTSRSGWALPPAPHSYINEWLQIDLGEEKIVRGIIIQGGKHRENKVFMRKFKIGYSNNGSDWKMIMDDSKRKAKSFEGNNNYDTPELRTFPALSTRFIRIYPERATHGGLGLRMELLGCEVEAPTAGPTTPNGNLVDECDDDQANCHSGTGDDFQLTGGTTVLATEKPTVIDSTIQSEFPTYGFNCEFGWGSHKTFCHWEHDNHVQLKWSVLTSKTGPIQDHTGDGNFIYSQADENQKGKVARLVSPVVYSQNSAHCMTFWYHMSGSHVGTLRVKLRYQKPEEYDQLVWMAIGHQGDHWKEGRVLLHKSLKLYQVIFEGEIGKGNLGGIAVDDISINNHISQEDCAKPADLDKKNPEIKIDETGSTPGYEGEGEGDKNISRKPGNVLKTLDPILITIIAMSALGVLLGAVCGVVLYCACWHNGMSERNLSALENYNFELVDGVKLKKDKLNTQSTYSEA

This assay addresses Neuropilin-1 (Homo sapiens) (UniProt O14786). Nature of the assay: NRP-1 b1b2 CendR peptide binding inhibitors, dose response, biochemical, FP and AlphaScreen panel (AID 651650). Conditions: NRP-1 b1b2 / RPARPAR peptide binding, FP or AlphaScreen; run 1, at 100 µM (top of the series).
Consider `CCc1ccc(OC(=O)CN2C(=O)c3ccccc3C2=O)cc1`, for which the inhibition (usually the relative decrease from the control value, in per cent) worked out at 76.9%.
With `O=C(O)c1cccc(N2C(=O)c3cc([N+](=O)[O-])cc4cc([N+](=O)[O-])cc(c34)C2=O)c1`, the inhibition came to 32.7%.
To `Cc1ccccc1-c1cnc(C(O)c2ccc(F)c(F)c2)[nH]1` (stereo not drawn) belongs 43.1%.
For `O=[N+]([O-])c1ccc(Cc2ccncc2)cc1`, the inhibition came to 15.9%.
As for `N=C1C(=O)OCC1c1cc(Cl)ccc1NC(=O)Nc1ccccc1` (stereo not drawn), the inhibition worked out at 47.4%.
Consider `CCCCOC(=O)c1ccc(NS(=O)(=O)c2cc(-c3nnnn3CC)ccc2OC)cc1`, for which the inhibition stood at 44.5%.
On to `CC(C)(C)OC(=O)N1CCN(C(=O)c2[nH]cnc2C(=O)NCc2ccccc2)CC1`, for which the inhibition was determined as 34.4%.
As to `CCOC(=O)c1ccc2[nH]c(C)c(C)c2c1`, the inhibition was -0.673%.
With `CC(C)(C)C(=O)COC(=O)c1cc(-c2ccncc2)nc2ccccc12`, the inhibition worked out at 19.4%.
For `CCOc1cc(C(=O)NCCN2CCOCC2)cc(OCC)c1OCC`, the inhibition was found to be 23.9%.
In the case of `NC(=S)NNC(=S)Nc1ccccc1`, the inhibition was found to be 9.47%.
For `Cc1onc(-c2ccccc2)c1C(=O)Nc1c(C)n(C)n(-c2ccccc2)c1=O` the value was 28.1%; for `O=C1CCC/C=C\C[C@@H](CC(=O)N(CCO)Cc2ccccc2)C(=O)N2CCC[C@H]2CO1`, -2.11%.
Take `COc1cccc(NC(=O)CSc2nc(O)c(C)c(=O)n2-c2ccc(C)cc2)c1`: the inhibition was determined as 84.9%.
To `COc1ccc(C(=O)N2CCC(C(=O)NCc3ccccn3)CC2)cc1` belongs 20.9%; to `Cc1ccc(NC(=S)Nc2cccc3ccccc23)cc1`, 13.4%.
To `CCOC(=O)c1cnc(-c2ccccc2)nc1Oc1ccc(OC)cc1` belongs 99.5%; to `Cc1nc(SCc2ccc(C(=O)O)cc2)nc2c1CCCC2`, 41.7%.
Take `Cc1cccc(-c2noc(CSc3ccccc3)n2)c1`: the inhibition was found to be 0.214%.
In the case of `COc1ccc(C(=O)N2CCC(C)(C(=O)NS(=O)(=O)C3CC3)C2)cc1F` (stereo not drawn), the inhibition was 12.1%.
`Cc1ccc(NC=C(S(=O)(=O)c2ccccc2)S(=O)(=O)c2ccccc2)cc1`: the inhibition is -22.8%.
As to `Nc1ccc(C#Cc2c(-c3ccsc3)oc3ccc(N4CCOCC4)cc23)cc1`, the inhibition is 28.3%.
In the case of `COc1ccc(/C=N/NC(=O)c2ccccc2Cl)cc1CSc1nc2ccccc2s1`, the inhibition stood at 28.7%.
For `O=C(Nc1cc(C(F)(F)F)ccc1N1CCCC1)C1CC(=O)N(Cc2ccccc2)C1` (stereo not drawn) the value was 2.78%; for `Cc1ccc(OCC(=O)Nc2ccc(C)c(S(=O)(=O)N3CCCCCC3)c2)c([N+](=O)[O-])n1`, 44.6%.
On to `COc1ccc(S(=O)(=O)N2CCCCC2)cc1NC(=O)c1c(F)cccc1Cl`, for which the inhibition stood at 37.3%.
As for `COc1ccc(C(C(=O)NC(C)(C)C)N(C(=O)CCC(=O)Nc2cc(C)on2)c2c(C)cccc2C)cc1` (stereo not drawn), the inhibition worked out at 42.7%.
To `O=C(Nc1ccccc1N1CCOCC1)c1ccc(N2CCCC2=O)cc1` belongs 46.3%.
On to `C[C@@H](NC(=O)c1nc[nH]c1C(=O)NCc1ccccc1)c1ccccc1`, for which the inhibition was 23.1%.
Turning to `O=C(Nc1ccc(F)cc1)c1cc(S(=O)(=O)Nc2ccc(F)cc2)cs1`, the inhibition was 2.95%.
For the molecule `O=C(NNC(=O)c1csc(N2CCOCC2)n1)c1ccc(=O)[nH]c1`, the inhibition was 39.8%.
On to `Cc1cc(S(=O)(=O)NC2CCCCC2)ccc1OCC(=O)N1CCOCC1`, for which the inhibition was 97.6%.
To `Cc1ccccc1NC(=S)NC(=O)COc1ccccc1C` belongs 98.2%; to `COc1ccc(C2CC(O)(c3ccccc3)Oc3cc(OC)ccc32)cc1` (stereo not drawn), 7.29%; to `CCc1cc(C(=O)OC)c(NC(=O)c2ccoc2C)s1`, 41.2%.
Regarding `COc1ccc(OCC(=O)O/N=C(\N)Cc2ccc(Cl)cc2Cl)cc1`, the inhibition is 61.1%.
For `O=[N+]([O-])c1ccc(Nc2nc(NC3CCCCC3)nc(N3CCCC3)n2)cc1` the value was 25.6%; for `O=C(Nc1cccc(S(=O)(=O)N2CCCCC2)c1)c1ccc([N+](=O)[O-])o1`, 52.5%.
